Results on 33 molecules are retold here after PubChem BioAssay (NCATS).

The nature of assay [1]: qHTS for Inhibitors of the Functional Ribonucleoprotein Complex (vRNP) of Lassa (LASV) Arenavirus: LASV Primary Screen - GLuc reporter signal (AID 1347082; calls by dose curve; tested in HEK293 reporter line; note: nearly all actives have a fitted effect of over 60% in size; note: potency is the fitted concentration of half-maximal effect; for activity change, negative = inhibition: % is set by controls: 0 for no effect and ±100 for the full control effect). For orientation: In qHTS, concentration-response curves come from the screen itself.
A short description of assay [2]: qHTS for Inhibitors of the Functional Ribonucleoprotein Complex (vRNP) of Lymphocytic Choriomeningitis Arenaviruses (LCMV): Viability assay - alamar blue signal for LCMV Primary Screen (AID 1347085; calls by dose curve; tested in HEK293 reporter line; note: nearly all actives have a fitted effect of over 80% in size; note: potency is the fitted concentration of half-maximal effect).
The target of assay [3] is Nucleoprotein (Lymphocytic choriomeningitis virus (strain Armstrong)) (UniProt P09992). Description: qHTS for Inhibitors of the Functional Ribonucleoprotein Complex (vRNP) of Lymphocytic Choriomeningitis Arenaviruses (LCMV): LCMV Primary Screen - GLuc reporter signal (AID 1347086). For activity change, negative = inhibition: % is set by controls: 0 for no effect and ±100 for the full control effect. Note: nearly all actives have a fitted effect of over 70% in size. Note: potency is the fitted concentration of half-maximal effect.
Assay [4] in a line: Cytotoxicity counterscreen for inhibitors of SARS-CoV-2 cell entry (AID 1645845). Note: nearly all actives have a fitted effect of over 50% in size. Note: potency is the fitted concentration of half-maximal effect. Put shortly:
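Expi293F/hACE2 cells seeded overnight; cpd pin-transferred in DMSO, 1 h preincubation, + media, 48 h 37 C 5% CO2; ATPLite 1step luminescence; normalized to cells and no cells.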
Background: The purpose of a counterscreen is to sort out artefacts and off-target activity.

The nature of assay [5]: Primary qHTS to identify inhibitors of SARS-CoV-2 cell entry (AID 1645846). Note: nearly all actives have a fitted effect of over 45% in size. Note: potency is the fitted concentration of half-maximal effect. The note with it: activity change, negative = inhibition: at 57.1 µM (top of the series) unless noted. In a few lines:
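HEK293 cells stably expressing human ACE2, pre-treated 1 h with compound, then infected with MLV particles pseudotyped with Wuhan-Hu-1 spike (C-terminal 19-aa truncation). Luciferase luminescence after 48 h at 37 °C, normalised to spike PP and bald PP.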

The nature of assay [6]: Confirmatory qHTS for VERO E6 Cytotoxicity Assay: Counterscreen for SARS-CoV-2 CPE Assay (AID 1508605). Note: potency is the fitted concentration of half-maximal effect; nearly all actives have a fitted effect of over 60% in size.
Assay [7] can be described thus: Confirmatory qHTS for activators (rescue) of SARS-CoV-2 Cytopathic Effect (CPE) (AID 1508606). Note: nearly all actives have a fitted effect of over 70% in size. Note: potency is the fitted concentration of half-maximal effect.
Assay [8] is described as follows: qHTS for inhibitors of Rabies Virus screened against the NCATS CANVASS Library (AID 1347402). Note: 0% is about no effect.
In assay [9] the target is Alpha-galactosidase (Coffea arabica) (UniProt Q42656). Description: Counterscreen for Glucocerebrosidase Inhibitors: qHTS Assay for Coffee Bean alpha-Galactosidase at pH 4.5 (AID 957; active = well fitted curve in the direction sought with a large enough effect; an effect the other way counts as inactive or inconclusive;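 note: plate controls were enzyme alone for no effect and no enzyme for full effect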). Put shortly: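 AC50 values derive from Hill-equation modeling of concentration-response data, normalized to no-enzyme and full-activity controls. The pH 4.5 citrate assay used 2 nM coffee bean enzyme and 80 uM fluorogenic substrate for 20 min.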

Assay [10] shares this target. Briefly: Counterscreen for Glucocerebrosidase Inhibitors: qHTS Assay for Coffee Bean alpha-Galactosidase at pH 5.9 (AID 998; active = well fitted curve in the direction sought with a large enough effect; an effect the other way counts as inactive or inconclusive;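 note: plate controls were uninhibited enzyme for no effect and no-enzyme basal signal for full effect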). In a few lines: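 Green coffee bean enzyme (2 nM final) was incubated with compounds (0.7 nM–77 uM) and 4-methylumbelliferyl alpha-D-galactopyranoside (80 uM) in citrate buffer pH 5.9, 20 min at room temperature. High-pH stop; fluorescence 365/440 nm; AC50 from Hill fits.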

Assay [11] can be described thus: Inducers of the Endoplasmic Reticulum Stress Response (ERSR) in human glioma: Validation (AID 504836; active = well fitted curve in the direction sought with a large enough effect; an effect the other way counts as inactive or inconclusive; note: 0% is about no effect). Put shortly:
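Stably transfected U87-MG human glioma cells carrying a GRP78-based luminescent sensor were seeded at 1000 cells/well, pin-dosed with compounds and incubated 16 h. Luciferase reagent was then added, and end-point luminescence was read after 10 min at room temperature.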

Inconclusive results are not listed. The source made the active and inactive calls. Unless noted, calls come from the whole dose curve.

Nucleoprotein (Lymphocytic choriomeningitis virus (strain Armstrong)), sequence (P09992 whole entry, looked up): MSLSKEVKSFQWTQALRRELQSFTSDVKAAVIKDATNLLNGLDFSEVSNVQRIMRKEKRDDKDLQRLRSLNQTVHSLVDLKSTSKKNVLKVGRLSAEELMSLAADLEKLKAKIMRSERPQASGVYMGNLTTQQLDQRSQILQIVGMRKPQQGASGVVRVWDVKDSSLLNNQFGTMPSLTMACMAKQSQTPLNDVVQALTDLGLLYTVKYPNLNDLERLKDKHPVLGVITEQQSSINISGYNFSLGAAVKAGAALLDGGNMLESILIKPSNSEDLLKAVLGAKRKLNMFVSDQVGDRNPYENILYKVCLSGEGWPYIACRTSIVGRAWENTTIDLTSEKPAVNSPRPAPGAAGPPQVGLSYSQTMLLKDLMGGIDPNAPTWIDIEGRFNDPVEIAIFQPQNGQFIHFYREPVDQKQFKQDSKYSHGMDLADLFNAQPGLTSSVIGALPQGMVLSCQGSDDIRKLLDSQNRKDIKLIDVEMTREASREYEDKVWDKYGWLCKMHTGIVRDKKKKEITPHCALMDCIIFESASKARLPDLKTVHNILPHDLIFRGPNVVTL
Alpha-galactosidase (Coffea arabica), sequence (Q42656 whole entry, looked up): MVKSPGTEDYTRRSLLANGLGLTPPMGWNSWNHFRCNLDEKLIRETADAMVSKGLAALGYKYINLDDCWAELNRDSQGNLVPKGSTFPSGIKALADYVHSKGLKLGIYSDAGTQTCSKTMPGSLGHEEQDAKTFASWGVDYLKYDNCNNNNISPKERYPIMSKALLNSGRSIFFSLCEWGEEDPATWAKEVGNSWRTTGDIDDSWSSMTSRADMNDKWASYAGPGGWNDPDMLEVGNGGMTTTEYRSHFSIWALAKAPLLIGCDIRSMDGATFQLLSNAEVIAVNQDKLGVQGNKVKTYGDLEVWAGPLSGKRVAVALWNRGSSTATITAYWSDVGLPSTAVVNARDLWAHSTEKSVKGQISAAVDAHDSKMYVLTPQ

`COC1=C2C[C@@H](C)C[C@H](OC)[C@@H](O)[C@@H](C)C=C(C)[C@H](OC(N)=O)[C@@H](OC)C=CC=C(C)C(=O)NC(=CC1=O)C2=O`: the Potency is 9.68 µM (active) in assay [1], 13.7 µM (active) in assay [2] and 15.3 µM (active) in [3].
The matching figures for `COc1cc2c3cc1Oc1c(OC)c(OC)cc4c1[C@H](Cc1ccc(cc1)Oc1cc(ccc1O)C[C@H]3N(C)CC2)N(C)CC4`: “inactive”, “inactive” and “inactive”.
Turning to `NC(=O)c1cccc2[nH]c(-c3ccc([C@H]4CCCN4)cc3F)nc12`, the Potency result in assay [1], in assay [2] and in assay [3] was “inactive” each time. Also, the results for the Potency in assay [4] and in assay [5] were 11.2 µM (active) and 31.6 µM (active), respectively.
As to `N[C@H](CSC(c1ccccc1)(c1ccccc1)c1ccccc1)C(=O)O`, the Potency result in assay [1], in [2], in assay [3] and in [4] was “inactive” throughout. For the same molecule, the activity change, negative = inhibition in assay [5] is -15.9%.
For `O=C(c1ccc(C=Cc2n[nH]c3ccccc23)cc1)N1CCNCC1`, the Potency entry in [1], in assay [2] and in assay [3] was “inactive” throughout.
As for `CC/C=C\[C@H](O)[C@H](O)C1=C(C)C(=O)[C@]2(O1)C(=O)N[C@@](OC)(C(=O)c1ccccc1)C2O` (stereo partly specified), the Potency entry in [1], in assay [2] and in assay [3] was “inactive” each time.
For `CN(Cc1nc2c(N)nc(N)nc2[nH]c1=O)c1ccc(C(=O)NC(CCC(=O)O)C(=O)O)cc1` (stereo unspecified), the Potency result in assay [1], in assay [2] and in assay [3] was “inactive” each time.
As to `Cc1nccc2c1[nH]c1ccc(Br)cc12`, the Potency result in assay [1], in assay [2] and in [3] was “inactive” in each case.
Consider `Cc1cccc(Nc2nc(-c3ccncc3)cs2)c1`, for which the Potency result in assay [1], in assay [2] and in [3] was “inactive” each time. Further, the Potency in [6] is 10 µM (active); in [7] it was 0.794 µM (active); in assay [5], 10 µM (active).
Regarding `C[C@]12CC[C@@H]3c4ccc(O)cc4CC[C@H]3[C@H]1[C@@H](O)[C@@H](O)[C@H]2O`, the Potency result in assay [1], in assay [2], in assay [3], in assay [4] and in [5] was “inactive” in each case.
Consider `COc1ccc(C2CC(c3ccccc3)=NN2c2ccc(S(N)(=O)=O)cc2)cc1` (stereo unspecified), for which the Potency entry in assay [1], in assay [2], in assay [3] and in assay [4] was “inactive” each time. For the same molecule, the activity change, negative = inhibition in assay [5] was -0.201%.
`COc1cc2c(cc1OC)-c1cc3cc(OC)c(OC)cc3c(=O)n1CC2`: the Potency entry in assay [1], in [2] and in assay [3] was “inactive” throughout.
On to `COc1cc2c(cc1OC)C(C)N(Cc1ccc3c(c1)OCO3)CC2` (stereo unspecified), for which the Potency entry in assay [1], in assay [2] and in assay [3] was “inactive” each time.
For `CCN(CCO)CCCOc1ccc2c(Nc3cc(CC(=O)Nc4cccc(F)c4)[nH]n3)ncnc2c1`, the Potency result in assay [1], in assay [2], in assay [3] and in [4] was “inactive” in each case. Further, the activity change, negative = inhibition in [5] is -58.3%.
Take `Cc1nc(NC(=O)N2CCC[C@@H]2C(N)=O)sc1-c1csc(C(C)(C)C)n1`: the Potency result in [1], in assay [2] and in assay [3] was “inactive” throughout.
In the case of `Nc1ccc(S(=O)(=O)Nc2ncccn2)cc1`, the Potency result in [1], in assay [2] and in assay [3] was “inactive” throughout.
Take `Cn1cc(-c2ccncc2)c(-c2ccc(OCc3ccc4ccccc4n3)cc2)n1`: the Potency in [1] and in assay [3] was 21.7 µM (active) throughout. In addition, the Potency entry in [2] and in assay [7] was “inactive” in each case.
With `Fc1ccc(CNc2ncnc3ccc(F)cc23)cc1`, the Potency in [1] is 19.3 µM (active); in assay [3] it was 24.3 µM (active). Further, the Potency entry in [2] was “inactive”.
Taken in the same sequence, the figures for `O=c1c(O)c(-c2ccccc2)oc2ccccc12` were “inactive”, “inactive” and “inactive”.
In the case of `CN1CCN(c2cccc(Nc3nc4c(-c5ccc(S(C)(=O)=O)cc5)cccn4n3)c2)CC1`, the Potency entry in assay [1], in assay [2], in assay [3] and in [4] was “inactive” each time.
Regarding `COc1c(O)cc(O)c2c(=O)cc(-c3ccccc3)oc12`, the Potency result in assay [1], in [2] and in assay [3] was “inactive” throughout. Moreover, in [8], the call was inactive.
As to `COC1C(O)C(C)OC(OC2CCC3(C=O)C(CCC4C3CCC3(C)C(C5=CC(=O)OC5)CCC43O)C2)C1O` (stereo unspecified), the Potency entry in [1], in assay [2] and in assay [3] was “inactive” each time.
As for `C[C@H](NC(=O)C(C#N)=Cc1cccc(Br)n1)c1ccccc1`, the Potency entry in assay [1], in assay [2] and in [3] was “inactive” in each case.
As to `COc1cc(C(C)C)c2c(c1)S(=O)(=O)N(COc1cc(=O)n3cccc(OCCN4CCCCC4)c3n1)C2=O`, the Potency result in assay [1], in assay [2], in assay [3] and in assay [4] was “inactive” throughout.
For the molecule `C=C1CCC2C(C)(C)[C@H](O)CC[C@@]2(C)[C@@H]1COc1cc(=O)oc2ccccc12` (stereo partly specified), the Potency entry in assay [1], in assay [2] and in [3] was “inactive” in each case.
On to `COc1cc(O)c2c(=O)c(-c3ccc(O[C@@H]4O[C@H](CO)[C@@H](O)[C@H](O)[C@H]4O)cc3)coc2c1`, for which the Potency entry in assay [1], in assay [2] and in assay [3] was “inactive” in each case.
For `C=C1C(=O)O[C@H]2[C@H]1[C@H](OC(=O)/C(C)=C\C)C[C@]1(CO1)[C@@H]1[C@H](OC(C)=O)C=C(C)[C@]21O`, the Potency entry in assay [1], in assay [2] and in [3] was “inactive” throughout.
Turning to `CCOC(=O)N1CCN([N+]([O-])=NOc2ccc([N+](=O)[O-])cc2[N+](=O)[O-])CC1`, the Potency entry in [1] and in assay [3] was “inactive” each time.
In the case of `C[C@H]1C/C=C/[C@@H]2[C@@H]3O[C@]3(C)[C@@H](C)[C@H]3[C@H](Cc4ccccc4)NC(=O)[C@]32OC(=O)O/C=C/[C@](C)(O)C1=O`, the Potency result in assay [1] and in assay [3] was “inactive” throughout.
In the case of `CN(C)CCc1cc2c(c3c1ccc1ccccc13)OCO2`, the Potency entry in assay [1] and in assay [3] was “inactive” throughout.
On to `NC(=Nc1ccccc1)NC(=O)c1nc(Cl)c(N)nc1N`, for which the call in assay [9], in [10] and in assay [11] was inactive. The Potency entry in assay [1], in [2] and in assay [3] was “inactive” throughout.
In the case of `Nc1ncnc2c1nc(Br)n2C1OC2COP(=O)(O)O[C@@H]2C1O` (stereo partly specified), the call in assay [11] was inactive. Moreover, the Potency result in assay [1], in [2] and in assay [3] was “inactive” each time.
Turning to `CCC(C)SSc1ncc[nH]1` (stereo unspecified), the Potency result in assay [1] and in assay [3] was “inactive” throughout.
